Records with an inconclusive call do not appear. Activity calls are given as the source filed them. Unless noted, calls come from the whole dose curve.
Assays:
[1] = Inducers of the Endoplasmic Reticulum Stress Response (ERSR) in human glioma: Validation (AID 504836; active = well fitted curve in the direction sought with a large enough effect; an effect the other way counts as inactive or inconclusive; note: 0% is about no effect)
How it was run: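 Stably transfected U87-MG human glioma cells carrying a GRP78-based luminescent sensor were seeded at 1000 cells/well, pin-dosed with compounds and incubated 16 h. Luciferase reagent was then added, and end-point luminescence was read after 10 min at room temperature.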

[2] = qHTS for Inhibitors of the Functional Ribonucleoprotein Complex (vRNP) of Lassa (LASV) Arenavirus: LASV Primary Screen - GLuc reporter signal (AID 1347082; calls by dose curve; tested in HEK293 reporter line; note: series mostly up to about 57 µM; % is set by controls: 0 for no effect and ±100 for the full control effect; nearly all actives have a fitted effect of over 60% in size)
[3] = qHTS for Inhibitors of the Functional Ribonucleoprotein Complex (vRNP) of Lassa (LASV) Arenavirus: Viability assay - alamar blue signal for LASV Primary Screen (AID 1347083; calls by dose curve; tested in HEK293 reporter line; note: series mostly up to about 57 µM; % is set by controls: 0 for no effect and ±100 for the full control effect; nearly all actives have a fitted effect of over 80% in size)
[4] = qHTS for Inhibitors of the Functional Ribonucleoprotein Complex (vRNP) of Lymphocytic Choriomeningitis Arenaviruses (LCMV): Viability assay - alamar blue signal for LCMV Primary Screen (AID 1347085; calls by dose curve; tested in HEK293 reporter line; note: series mostly up to about 57 µM; % is set by controls: 0 for no effect and ±100 for the full control effect; nearly all actives have a fitted effect of over 80% in size)
[5] = molecular target: Nucleoprotein (Lymphocytic choriomeningitis virus (strain Armstrong)) (UniProt P09992); assay: qHTS for Inhibitors of the Functional Ribonucleoprotein Complex (vRNP) of Lymphocytic Choriomeningitis Arenaviruses (LCMV): LCMV Primary Screen - GLuc reporter signal (AID 1347086); note: series mostly up to about 57 µM; % is set by controls: 0 for no effect and ±100 for the full control effect; nearly all actives have a fitted effect of over 70% in size
[6] = molecular target: Alpha-galactosidase (Coffea arabica) (UniProt Q42656); assay: Counterscreen for Glucocerebrosidase Inhibitors: qHTS Assay for Coffee Bean alpha-Galactosidase at pH 4.5 (AID 957; active = well fitted curve in the direction sought with a large enough effect; an effect the other way counts as inactive or inconclusive;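 note: series mostly up to about 77 µM; plate controls were enzyme alone for no effect and no enzyme for full effect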)
How it was run: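 Green coffee bean enzyme (2 nM final) was incubated with compounds (0.7 nM to 77 uM) and 4-methylumbelliferyl alpha-D-galactopyranoside (80 uM final) in 50 mM citric acid, 0.005% Tween-20, pH 4.5, 20 min at room temperature; AC50 from Hill fits.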

[7] = molecular target: Ubiquitin carboxyl-terminal hydrolase 1 (Homo sapiens) (UniProt O94782); assay: Inhibitors of USP1/UAF1: Pilot qHTS (AID 504865; active = well fitted curve in the direction sought with a large enough effect; an effect the other way counts as inactive or inconclusive;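 note: rhodamine fluorescence freed from ubiquitin-rhodamine substrate followed over time; top concentration of the series differs between compounds; % is set by controls: 0 for no effect and ±100 for the full control effect; nearly all actives have a fitted effect of over 35% in size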)
How it was run: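 In 50mM HEPES pH 7.8 containing 0.5mM EDTA, 1mM TCEP, 0.1 mg/ml BSA and 0.01% Tween-20, 1nM USP1/UAF1 is exposed to compound for 15 min, then Ub-Rho (150nM final) is added and fluorescence is read over time.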

[8] = molecular target: Alpha-galactosidase (Coffea arabica) (UniProt Q42656); assay: Counterscreen for Glucocerebrosidase Inhibitors: qHTS Assay for Coffee Bean alpha-Galactosidase at pH 5.9 (AID 998; active = well fitted curve in the direction sought with a large enough effect; an effect the other way counts as inactive or inconclusive;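 note: plate controls were uninhibited enzyme for no effect and no-enzyme basal signal for full effect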)
How it was run: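 Green coffee bean enzyme (2 nM final) was incubated with compounds (0.7 nM–77 uM) and 4-methylumbelliferyl alpha-D-galactopyranoside (80 uM) in citrate buffer pH 5.9, 20 min at room temperature. High-pH stop; fluorescence 365/440 nm; AC50 from Hill fits.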

[9] = molecular target: Bile acid receptor (Homo sapiens) (UniProt Q96RI1); assay: qHTS assay for small molecule agonists of farnesoid X receptor signaling (AID 588527); settings: HEK293T FXR-UAS-bla, beta-lactamase ratio, 16 h; activation: active compounds read high;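 note: series mostly up to about 77 µM; 0% = vehicle basal and 100% = reference agonist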
How it was run: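 FXR-UAS-bla HEK293T cells (10% dialyzed FBS) preincubated 5-7 h at 37 C, then compounds at up to 92 uM for 16 h at 37 C. CCF4 beta-lactamase read-out after 2 h RT. Normalized to chenodeoxycholic acid (100 uM) and DMSO; Hill fit gave EC50 and efficacy.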

[10] = molecular target: Peroxisome proliferator-activated receptor delta (Homo sapiens) (UniProt Q03181); assay: qHTS assay for small molecule agonists of peroxisome proliferator-activated receptor delta signaling (AID 588534);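 note: 0% = DMSO basal wells and 100% = positive control agonist at 10 µM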
How it was run: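 Cell-based beta-lactamase reporter assay run in agonist mode: cells seeded and incubated 5 hrs at 37 C, compounds added and incubated 18 hrs at 37 C. CCF4 dye fluorescence read after 2 hrs at RT; EC50 and efficacy from Hill fits.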

Nucleoprotein (Lymphocytic choriomeningitis virus (strain Armstrong)), sequence (P09992 whole entry, looked up): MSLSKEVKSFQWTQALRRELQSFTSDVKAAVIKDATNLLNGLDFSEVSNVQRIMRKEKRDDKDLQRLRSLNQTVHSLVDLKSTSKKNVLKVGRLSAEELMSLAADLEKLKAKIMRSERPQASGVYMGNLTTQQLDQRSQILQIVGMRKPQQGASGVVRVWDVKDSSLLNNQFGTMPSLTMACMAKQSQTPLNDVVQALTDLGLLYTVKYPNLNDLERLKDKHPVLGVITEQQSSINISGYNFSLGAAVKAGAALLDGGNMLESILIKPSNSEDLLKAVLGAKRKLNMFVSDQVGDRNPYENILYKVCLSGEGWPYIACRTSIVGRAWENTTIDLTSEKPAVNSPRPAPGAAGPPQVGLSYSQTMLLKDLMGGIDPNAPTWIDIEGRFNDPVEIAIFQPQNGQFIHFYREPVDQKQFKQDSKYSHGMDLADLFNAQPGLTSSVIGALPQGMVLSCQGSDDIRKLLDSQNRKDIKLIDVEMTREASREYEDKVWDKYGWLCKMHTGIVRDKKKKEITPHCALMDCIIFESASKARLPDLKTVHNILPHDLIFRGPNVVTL
Alpha-galactosidase (Coffea arabica), sequence (Q42656 whole entry, looked up): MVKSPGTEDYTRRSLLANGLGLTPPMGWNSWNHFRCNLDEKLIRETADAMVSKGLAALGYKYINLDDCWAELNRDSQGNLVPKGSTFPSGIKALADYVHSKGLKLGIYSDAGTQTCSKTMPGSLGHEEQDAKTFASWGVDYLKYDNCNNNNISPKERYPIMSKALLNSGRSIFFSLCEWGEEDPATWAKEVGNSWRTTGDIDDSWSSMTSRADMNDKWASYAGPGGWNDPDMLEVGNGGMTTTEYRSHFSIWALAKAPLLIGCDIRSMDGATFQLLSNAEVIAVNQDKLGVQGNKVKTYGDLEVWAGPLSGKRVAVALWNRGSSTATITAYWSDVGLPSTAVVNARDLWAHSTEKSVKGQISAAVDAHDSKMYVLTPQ
Bile acid receptor (Homo sapiens), sequence (Q96RI1 whole entry, looked up): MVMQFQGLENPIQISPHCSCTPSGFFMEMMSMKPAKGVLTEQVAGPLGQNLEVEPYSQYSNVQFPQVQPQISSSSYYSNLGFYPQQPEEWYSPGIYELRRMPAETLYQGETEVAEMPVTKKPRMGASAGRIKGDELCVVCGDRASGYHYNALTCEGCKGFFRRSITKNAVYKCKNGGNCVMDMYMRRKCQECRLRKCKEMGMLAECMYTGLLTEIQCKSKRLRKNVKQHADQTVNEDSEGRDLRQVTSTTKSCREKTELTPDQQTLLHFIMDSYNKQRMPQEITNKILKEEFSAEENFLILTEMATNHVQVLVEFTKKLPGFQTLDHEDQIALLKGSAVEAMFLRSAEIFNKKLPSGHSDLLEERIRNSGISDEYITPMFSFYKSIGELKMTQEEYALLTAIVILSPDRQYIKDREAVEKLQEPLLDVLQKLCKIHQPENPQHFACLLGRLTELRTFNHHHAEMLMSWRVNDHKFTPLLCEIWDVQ
Peroxisome proliferator-activated receptor delta (Homo sapiens), sequence (Q03181 whole entry, looked up): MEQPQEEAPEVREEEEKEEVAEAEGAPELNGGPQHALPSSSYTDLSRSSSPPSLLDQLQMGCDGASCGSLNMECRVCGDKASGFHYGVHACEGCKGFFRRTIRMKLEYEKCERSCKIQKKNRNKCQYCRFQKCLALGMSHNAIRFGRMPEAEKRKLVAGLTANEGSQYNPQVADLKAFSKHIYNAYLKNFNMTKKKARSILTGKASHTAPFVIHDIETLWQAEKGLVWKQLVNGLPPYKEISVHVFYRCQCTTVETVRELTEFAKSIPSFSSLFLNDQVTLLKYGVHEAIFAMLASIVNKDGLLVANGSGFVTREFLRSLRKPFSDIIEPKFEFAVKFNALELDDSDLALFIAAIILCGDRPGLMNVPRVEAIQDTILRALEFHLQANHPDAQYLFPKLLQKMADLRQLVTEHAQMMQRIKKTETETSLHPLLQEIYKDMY
Ubiquitin carboxyl-terminal hydrolase 1 (Homo sapiens), sequence (O94782 whole entry, looked up): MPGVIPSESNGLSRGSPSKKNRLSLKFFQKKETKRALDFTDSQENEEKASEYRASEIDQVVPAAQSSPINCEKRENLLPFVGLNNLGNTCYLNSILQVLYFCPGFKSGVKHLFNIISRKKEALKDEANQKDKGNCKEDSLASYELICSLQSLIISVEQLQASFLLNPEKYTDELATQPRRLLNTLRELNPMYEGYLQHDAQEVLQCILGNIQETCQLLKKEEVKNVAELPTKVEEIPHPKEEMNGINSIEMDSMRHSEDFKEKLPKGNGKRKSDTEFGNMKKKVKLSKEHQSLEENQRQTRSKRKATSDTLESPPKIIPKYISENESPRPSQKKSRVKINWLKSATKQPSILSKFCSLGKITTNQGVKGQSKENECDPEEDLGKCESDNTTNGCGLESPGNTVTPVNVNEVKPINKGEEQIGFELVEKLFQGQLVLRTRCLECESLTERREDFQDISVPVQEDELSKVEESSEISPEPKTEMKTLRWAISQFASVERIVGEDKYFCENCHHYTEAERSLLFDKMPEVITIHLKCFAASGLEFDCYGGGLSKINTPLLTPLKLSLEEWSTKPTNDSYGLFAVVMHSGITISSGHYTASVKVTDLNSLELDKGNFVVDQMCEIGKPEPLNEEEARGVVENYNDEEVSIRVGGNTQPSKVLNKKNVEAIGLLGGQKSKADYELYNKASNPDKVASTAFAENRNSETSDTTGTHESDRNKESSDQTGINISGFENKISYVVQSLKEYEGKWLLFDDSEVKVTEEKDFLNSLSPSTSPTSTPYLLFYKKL

Nc1nc(SCc2ccc([N+](=O)[O-])cc2)c2ncn([C@@H]3O[C@H](CO)[C@@H](O)[C@H]3O)c2n1
inactive: outcome [1] | Potency [2] | Potency [3] | Potency [4] | Potency [5]

CC(COc1ccc(/C=C/c2ccccc2)cc1)[N+](C)(C)C (centres undefined)
inactive: outcome [1] | Potency [2] | Potency [3] | Potency [4] | Potency [5]

CSc1nc(N)c2ncn([C@@H]3O[C@H](COP(=O)(O)OP(=O)(O)O)C(O)[C@H]3O)c2n1 (some centres undefined)
inactive: outcome [1] | Potency [2] | Potency [3] | Potency [4] | Potency [5]

C=C1C[C@@]23CC[C@H]4[C@@](C)(CCC[C@@]4(C)C(=O)OC4OC(CO)C(O)C(O)C4O)[C@@H]2CC[C@]1(OC1OC(CO)C(O)C(O)C1OC1OC(CO)C(O)C(O)C1O)C3 (some centres undefined)
inactive: outcome [1] | Potency [2] | Potency [3] | Potency [4] | Potency [5]

COc1ccc2cc([S+]([O-])Cc3ncc(C)c(OC)c3C)nc2c1
inactive: outcome [1] | Potency [2] | Potency [3] | Potency [4] | Potency [5]

CCCC1(C)C(C#N)(C#N)C1(C#N)C#N
inactive: outcome [1] | Potency [2] | Potency [3] | Potency [4] | Potency [5]

NCCCCC(=O)O
inactive: outcome [6] | outcome [1] | Potency [2] | Potency [3] | Potency [4] | Potency [5]

Nc1nc(Cl)nc2c1ncn2[C@@H]1O[C@H](CO)[C@@H](O)[C@H]1O
inactive: outcome [1] | Potency [2] | Potency [3] | Potency [4] | Potency [5]

CN1C2CC(OC(=O)[C@H](CO)c3ccccc3)CC1C1OC12 (some centres undefined)
inactive: outcome [1] | Potency [7] | Potency [2] | Potency [3] | Potency [4] | Potency [5]

C=CC(C)=C[C@@]1(C)SC(=O)C(C)=C1O
inactive: outcome [1] | Potency [2] | Potency [3] | Potency [4] | Potency [5]

CC(C)Cn1c(=O)n(C)c(=O)c2[nH]cnc21
inactive: outcome [6] | outcome [1] | Potency [2] | Potency [3] | Potency [4] | Potency [5]

O=c1ccn([C@@H]2O[C@H](COP(=O)(O)OP(=O)(O)O)[C@@H](O)[C@H]2O)c(=O)[nH]1
inactive: outcome [1] | Potency [2] | Potency [3] | Potency [4] | Potency [5]

NC(N)=[N+]1CCc2ccccc2C1
inactive: outcome [6] | outcome [8] | outcome [1] | Potency [2] | Potency [3] | Potency [4] | Potency [5]

O=C(O)c1cc(O)c2ccccc2c1O
inactive: activation [9] 1.64% | Potency [10] | Potency [2] | Potency [3] | Potency [4] | Potency [5]

CCCCC=O
inactive: activation [9] 1.59% | Potency [2] | Potency [3] | Potency [4] | Potency [5]

CCCC/C=C\CCCCCCCCCC=O
inactive: activation [9] -2.92% | Potency [10] | Potency [2] | Potency [3] | Potency [4] | Potency [5]

CN1CCc2cc(NC(=O)Nc3cccnc3)ccc21
inactive: outcome [6] | outcome [8] | outcome [1] | Potency [2] | Potency [3] | Potency [4] | Potency [5]
